Assay outcomes from PubChem.
Shown are actives, neighbours in structure and some others; about 7.4% of the full set was active somewhere.
SMN2 splice enh: qHTS Assay for Enhancers of SMN2 Splice Variant Expression | HEK293 SMN2-luciferase splicing reporter, luminescence, 30-36 h | Potency, µM (highest dose often 46.1 µM), actives largely listed as activators | 210,000 compounds, 2.8% hits | AID 1458, 2008; also: nearly all actives have a fitted effect of over 55% in size
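HEK293 cells carry an SMN2 […]–luciferase reporter in which exon 7 inclusion puts luciferase in frame. Cells were plated 10-12 h before compound addition, then incubated 30-36 h at 37C. ONE-Glo luminescence was read; sodium butyrate at 4.5 mM final served as control.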
Luc counter: Counterscreen for Luciferase (Kinase-Glo TM) Inhibition; AID 1379, 2008; Luciferin 4-monooxygenase (Photuris pensylvanica), Q27757; Potency, µM (doses to about 38.3 µM), usual class: inhibitors; 200,000 compounds, 0.28% hits; Kinase-Glo luciferase, ATP luminescence, 8 min; also: nearly all actives have a fitted effect of over 60% in size
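Compound is pinned into ATP-containing buffer (10 uM ATP, imidazole pH 7.2, 7 mM MgCl2). Kinase-Glo luciferase reagent is then added. Light output is recorded following an 8-min room-temperature incubation.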
ELG1 genotox: qHTS screen for small molecules that induce genotoxicity in human embryonic kidney (HEK293T) cells expressing luciferase-tagged ELG1; 330,000 compounds, 1.3% hits; Potency, µM (titrated, usually from 46 µM), most hits filed as activators; AID 504466, 2011; HEK293T ELG1-luciferase reporter, luminescence, 16 h; also: nearly all actives have a fitted effect of over 60% in size
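Reporter readout depends on ELG1 protein level, which increases with genetic stress. After 16 hr compound exposure at 37 °C, luciferase activity was quantified using ONE-Glo.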
NPC1 prom act: qHTS Assay for NPC1 Promoter Activators | 320,000 compounds, 2.4% hits | Huh7 NPC1 promoter luciferase reporter, 24 h | Potency, µM (series often up to 9.22 µM), hits mostly activators; also: nearly all actives have a fitted effect of over 60% in size
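Luciferase expression driven by the NPC1 promoter was measured in stably transfected Huh7 cells after a 24 h compound incubation, using a luciferase reagent and a luminescence read.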
FLuc modulator: qHTS profiling assay for firefly luciferase inhibitor/activator using purifed enzyme and Km concentrations of substrates (counterscreen for miR-21 project); Potency, µM (doses to about 57.5 µM), usual class: inhibitors; AID 588342, 2011; Luciferin 4-monooxygenase (Photinus pyralis), P08659; purified FLuc, Km substrates, luminescence inhibition; 360,000 compounds, 6.9% hits; also: nearly all actives have a fitted effect of over 55% in size
Target sequence (P08659 whole entry, looked up): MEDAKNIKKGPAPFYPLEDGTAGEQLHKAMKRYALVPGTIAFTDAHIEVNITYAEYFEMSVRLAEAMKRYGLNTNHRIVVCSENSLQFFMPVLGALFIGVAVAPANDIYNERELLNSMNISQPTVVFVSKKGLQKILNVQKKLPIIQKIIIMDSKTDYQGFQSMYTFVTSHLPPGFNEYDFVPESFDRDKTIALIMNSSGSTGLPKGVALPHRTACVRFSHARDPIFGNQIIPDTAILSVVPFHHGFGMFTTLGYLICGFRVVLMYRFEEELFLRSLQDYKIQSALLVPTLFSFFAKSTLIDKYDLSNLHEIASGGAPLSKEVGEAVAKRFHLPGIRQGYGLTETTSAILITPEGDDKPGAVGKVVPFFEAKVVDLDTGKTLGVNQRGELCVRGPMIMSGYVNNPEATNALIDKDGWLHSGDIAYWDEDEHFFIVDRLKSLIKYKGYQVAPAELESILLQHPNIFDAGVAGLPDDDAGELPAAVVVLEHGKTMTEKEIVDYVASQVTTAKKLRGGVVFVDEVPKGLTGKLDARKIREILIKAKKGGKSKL
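Purified P. pyralis luciferase (10nM final) with 10uM D-luciferin and 10uM ATP (Km levels) in 50mM Tris acetate pH 7.5, 10mM Mg acetate, 0.01% Tween-20, 0.05% BSA; qHTS 6-point titration, ~60 µM downward; luminescence read.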
Rab9 prom act: qHTS Assay for Rab9 Promoter Activators; Huh7 Rab9 promoter-luciferase reporter, luminescence, 24 h; Potency, µM (titrated, usually from 9.22 µM), most hits filed as activators; 320,000 compounds, 2.8% hits; AID 485297, 2010; also: nearly all actives have a fitted effect of over 60% in size
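Luminescence read-out: Huh7 cells stably expressing Rab9-luciferase, treated 24 h with compound at 37 °C, then lysed with luciferase reagent for 10 min at ambient before reading.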
Hits are given with their value; – = inactive; ? = inconclusive; · = not tested or not shown; ! = not active in a repeat; [ ] = another dose, or the depositor's remark. Calls follow the shape of the dose curve; as a rule, active = well fitted curve in the direction sought with a large enough effect; inconclusive = small, poorly fitted or top-dose-only effect, or another doubt; inactive = no such curve, though single readings can be large; an effect the other way counts as inactive or inconclusive.

SMILES	SMN2 splice enh	Luc counter	ELG1 genotox	NPC1 prom act	FLuc modulator	Rab9 prom act
C/C(=N/NS(=O)(=O)c1ccc(C(C)(C)C)cc1)c1ccc2c(c1)OCO2	·	·	–	–	–	–
Cc1ccc(-c2nc(Nc3ccc(N4CCOCC4)cc3)c3ccccc3n2)cc1	·	·	–	–	23.9µM	–
CC(C)c1ccc2oc(-c3ccc(NC(=O)c4ncn[nH]4)cc3)nc2c1	?	–	9.2µM	?	1.5µM	?
CCOC(=O)Cc1ccc(NC(=O)n2ncc3c(C)cccc32)cc1	–	·	·	·	5.4µM	·
N#Cc1ccccc1N=Cc1ccc(Br)cc1	–	–	–	–	1.5µM	–
Cc1cc(NC(=O)c2ccc(S(=O)(=O)N(C)C)cc2)no1	–	–	–	–	–	–
CCOC(=O)c1ccc(NCc2nc3ccccc3n2C)cc1	·	·	–	3.2µM	?	3.2µM
CC(=O)Nc1ccc(N2C(=O)CSC2c2ccccc2)cc1 (stereo not given)	·	·	–	–	–	–
COc1ccccc1OCCNC(=O)c1ccc(C)o1	·	·	?	–	–	–
O=C(NCC(c1ccc(Cl)cc1)N1CCCCC1)c1ccccc1 (stereo not given)	·	·	·	·	–	·
CCCn1nnc(NC(=O)c2sc3ccccc3c2Cl)n1	?	–	9.2µM	?	27µM	3.2µM
O/N=C\c1cnc(N2CCN(c3ccccc3)CC2)s1	·	·	?	–	17µM	?
Cc1cccc(C)c1NC(=O)Cn1c(=O)cc(C)c2c(C)nn(-c3cccc(Cl)c3C)c21	·	·	·	·	–	·
CC(C)c1ccc(OCc2cc(=O)n3c(-c4ccccc4)csc3n2)cc1	–	·	·	·	–	·
CC1Sc2ccc(S(=O)(=O)CCC(=O)N3CCCC3)cc2NC1=O (stereo not given)	·	·	–	–	–	–
Cc1oc(-c2ccccc2F)nc1Cn1c(SCc2cccc(Cl)c2)nc2ccncc21	–	·	·	·	?	·
O=C(O)c1cccc(N/N=C/c2cccnc2)c1	8.9µM	–	–	?	2.4µM	0.32µM
Cn1cc(CNC(=O)c2cc(-c3ccccc3)nc3ccc(Br)cc23)cn1	–	–	–	–	5.36µM	–
COc1ccc2c(c1OC)C(=O)N(c1ccccn1)C2	11.2µM	–	9.2µM	3.16µM	10.7µM	2.24µM
CC(=O)c1sc2nc(-c3cccs3)ccc2c1N	?	–	11.6µM	–	7.57µM	3.55µM
COC(=O)C1=C(C)N(Cc2ccccc2)C(=NCC2CC2)N[C@H]1c1ccc(Br)cc1	·	·	·	–	–	–
COc1ccc(CN2CCNC(=O)C2CC(=O)NCCc2nc(C)c3c(n2)CCC3)cc1C (stereo not given)	·	·	–[9.26 µM]	–	–	–
Oc1[nH]c2ccccc2c1N=Nc1ccccc1F	22.4µM	–	?	?	?	?
O=C(N/N=C/c1ccc(F)cc1)c1c(O)c2ccccc2[nH]c1=O	·	·	–	–	–	–
O=C(Nc1cccc(-c2nc3ccccc3s2)c1)C1=COCCO1	–	–	–	–	17µM	–
SMILES	SMN2 splice enh	Luc counter	ELG1 genotox	NPC1 prom act	FLuc modulator	Rab9 prom act
c1ccc(CN=C2NN=C(c3ccccc3)CS2)cc1	?	–	–	?	19µM	4.5µM
CCC(CC)C(=O)Nc1nnc(S(=O)(=O)N2c3ccccc3CC2C)s1 (stereo not given)	·	·	–	–	17µM!	–
CN1CCN(c2ncc3nc(CCc4ccccc4)c(=O)n(Cc4ccc(F)cc4)c3n2)CC1	–	–	·	·	·	·
CCCCn1nc(NC(=O)c2cccs2)c2cc3ccccc3nc21	·	–	–	–	24µM	–
O=C(CCCCCNC(=O)N1CCn2c1nc1ccccc12)NCc1ccc(Cl)cc1	·	·	–	–	23.9µM	–
N#Cc1c(SCC(=O)Nc2nccs2)nc2c(c1-c1ccco1)CCCC2	?	–	?	–	–	–
O=C(NC1CCC(O)CC1)c1ccc(Br)o1 (stereo not given)	·	·	–	·	·	·
CSc1ccc(CCNC(=O)c2cnc3c(C)cccn3c2=O)cc1	·	·	·	·	–	·
O=c1c(Cl)c(N2CCN(c3ccc(F)cc3)CC2)cnn1-c1nc2ccccc2s1	12.6µM	–	?	–	19µM	?
CCOC(=O)C1CCN(CCC(=O)Nc2ccc(F)cc2)CC1	–	–	–	–	–	–
O=C1CC(c2ccc(F)cc2)Sc2nc(-c3ccccc3)c(-c3ccccc3)n21 (stereo not given)	–	–	–	–	–	–
CCn1c(=O)c2sccc2n2c(CCCC(=O)NCc3cccnc3)nnc12	·	·	–	–	–	–
COc1cc(/C=N/NC(=S)Nc2cccc(S(=O)(=O)N(C)C)c2)cc(OC)c1O	–	–	–	–	15µM	–
NC(=O)C1CCN(C(=O)c2ccc(-c3ccccc3Cl)o2)CC1	·	·	?	?	9.53µM	2.51µM
O=C(CSc1ccc2nnc(CCNC(=O)c3ccccc3)n2n1)NCCc1ccccc1	·	·	–	–	–	–
COc1ccc(NC(=O)c2cc(-c3cccs3)on2)cc1	·	·	16µM	–	?	–
COc1cccc(NC(=O)c2ccccc2)c1	·	·	?	2.82µM	10.7µM	1.78µM
COc1ccc(-n2cc(-c3ccc(Cl)cc3)[nH]c2=S)cc1	·	·	–	–	–	1.3µM
CCn1c(CC(=O)Nc2ccccc2)nnc1SCC(=O)Nc1nnc(C)s1	·	·	–	–	–	–
COCCNC(=O)C1=CC(c2ccc3c(c2)OCO3)=NS(=O)(=O)N1C	·	·	·	·	–	·
Cn1cc(C=O)c2ccccc21	·	–	–	–	–	–
Cn1cccc1C(=O)NC(=O)COC(=O)c1ccccc1O	35µM	–	–	–	–	–
O=C(Nc1ccccc1)Nc1cccc(-c2nnco2)c1	·	·	–	–	15.1µM	–
CCn1c(/C=C/c2cc[n+](C)cc2)nc2ccccc21	·	·	–	–	–	–
CC(Cc1ccccc1)NC(=O)/C=C/c1ccc([N+](=O)[O-])cc1 (stereo not given)	–	–	–	–	–	–
SMILES	SMN2 splice enh	Luc counter	ELG1 genotox	NPC1 prom act	FLuc modulator	Rab9 prom act
COc1ccc(C2=C(C)C(=NCCCN3CCN(c4cc(C)ccc4C)CC3)NS2(=O)=O)cc1	·	·	·	·	–	·
O=C(c1cnn(C(=O)c2ccccc2F)c1)c1ccccc1O	·	·	–	–	?	–
Cc1cc(C(=O)Nc2nc3ccc(S(C)(=O)=O)cc3s2)c(C)o1	5.6µM	?	8.2µM	?	0.85µM	3.2µM
CC1CCC(=C(C#N)C(=O)Nc2cccc(Cl)c2)CC1 (stereo not given)	–	–	–	–	23.9µM	–
Cc1ccc(NC(=S)NNC(=O)c2nn(C)c(C)c2Cl)cc1	?	–	–	?	–	3.2µM
Fc1ccc(N=c2ssnc2Cl)c(F)c1	–	–	–	–	19µM	–
COc1ccc([N+](=O)[O-])cc1N(CC(=O)Nc1ccccc1C(=O)NC(C)C)S(C)(=O)=O	–	–	–	–	–	–
COc1ccc(NC(=O)Nc2nnc(-c3cccs3)s2)cc1	·	·	–	4.5µM	?	4µM
N/C(=N\OC(=O)c1cc(Br)ccc1Cl)c1ccccn1	11.2µM	–	?	?	3.79µM	?
